# From the supplement of paper PMC9262897, “Low-cost anti-mycobacterial drug discovery using engineered E. coli” (Nature Communications, 2022)
# Where a name gives a salt, the structure may show the parent alone. ± gives the standard deviation of the averaged measurements.
# System: E. coli TESEC Mtb Alr
# Test: growth (OD600 after 10 h); higher = more growth (less inhibition)
# Details: compound 0.1 mM
# Experimental: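 TESEC Mtb Alr E. coli, or the Alr+ wild-type control, in 384-well plates with Prestwick library compounds at 0.1 mM and 1% DMSO, across arabinose induction levels of 1E3 to 1E7 nM. Growth is read as OD600 after 10 h at 37 °C in triplicate biological replicates.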
# [1] = arabinose 1000 nM, raw OD600 reference: median of DMSO wells 0.294, cell-free background 0.041
# [2] = arabinose 10000 nM, raw OD600 reference: median of DMSO wells 0.264, cell-free background 0.041
# [3] = arabinose 100000 nM, raw OD600 reference: median of DMSO wells 0.201, cell-free background 0.041
# [4] = arabinose 1000000 nM, raw OD600 reference: median of DMSO wells 0.193, cell-free background 0.041
# [5] = arabinose 10000000 nM, raw OD600 reference: median of DMSO wells 0.146, cell-free background 0.041
SMILES,growth [1],growth [2],growth [3],growth [4],growth [5]
CCN1CCC[C@H]1CNC(=O)c1c(O)c(Cl)cc(Cl)c1OC [Raclopride],0.16 ± 0.01,0.148 ± 0.017,0.14 ± 0.014,0.107 ± 0.0082,0.172 ± 0.0058
Clc1cccc(Cl)c1NC1=NCCN1 [Clonidine hydrochloride],0.289 ± 0.0065,0.261 ± 0.0058,0.201 ± 0.023,0.173 ± 0.0049,0.145 ± 0.011
CN1C(C)(C)CCCC1(C)C [Pempidine tartrate],0.307 ± 0.017,0.284 ± 0.0059,0.183 ± 0.026,0.196 ± 0.0024,0.143 ± 0.011
CC(C)(C)NC[C@@H](O)COc1cccc2c1CCCC2=O [(+) -Levobunolol hydrochloride],0.291 ± 0.0069,0.267 ± 0.007,0.18 ± 0.0047,0.182 ± 0.0049,0.136 ± 0.003
CC(=C(CCO)SSCC1CCCO1)N(C=O)Cc1cnc(C)nc1N (stereo in doubt) [Fursultiamine Hydrochloride],0.313 ± 0.0078,0.282 ± 0.0063,0.208 ± 0.023,0.22 ± 0.0094,0.132 ± 0.0026
CCC(=O)O[C@@H](O[P@](=O)(CCCCc1ccccc1)CC(=O)N1C[C@H](C2CCCCC2)C[C@H]1C(=O)O)C(C)C [Fosinopril],0.33 ± 0.0063,0.25 ± 0.015,0.281 ± 0.018,0.0879 ± 0.0031,0.154 ± 0.0039
CC(C)(C#N)c1cc(Cn2cncn2)cc(C(C)(C)C#N)c1 [Anastrozole],0.274 ± 0.0032,0.272 ± 0.0071,0.194 ± 0.009,0.183 ± 0.0054,0.13 ± 0.0054
CC(=O)OCC(=O)[C@@]12N=C(C)O[C@@H]1C[C@H]1[C@@H]3CCC4=CC(=O)C=C[C@]4(C)[C@H]3[C@@H](O)C[C@@]12C [Deflazacort],0.213 ± 0.009,0.256 ± 0.0029,0.193 ± 0.02,0.168 ± 0.0053,0.1533 ± 0.00035
